“And” between values parts separate entries of the source, which are not always exact repeats. Identical values can stand only once. Records with an inconclusive call do not appear. The source made the active and inactive calls.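 Rule for the calls, unless noted: active = normalized viability below 100% at a tested concentration; inactive = the rest.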

Broadly, the AC50 is the concentration at which the activity in the assay is half-maximal. Broadly, the IC50 is the concentration needed to halve the response being measured. The term viability denotes a read-out of living cells in per cent, often relative to untreated cells.

The nature of assay [1]: growth inhibition of DIPG glioma cells, dose response, cell-based, SU-DIPG-XVII, MIPE5.0, CellTiter-Glo, qHTS (AID 1347060; cut-off not given, nearly all actives have AC50 up to about 26 µM;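 for AC50: cells exposed to compound for 48 hours before viability readout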). Particulars: SU-DIPG-XVII viability, CellTiter-Glo ATP luminescence.
The nature of assay [2]: growth inhibition of DIPG glioma cells, dose response, cell-based, SU-DIPG-XIII, MIPE4.0, CellTiter-Glo, qHTS (AID 1347061; cut-off not given, nearly all actives have AC50 up to about 37 µM;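 note: cells exposed to compound for 48 hours before readout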). Particulars: SU-DIPG-XIII viability, CellTiter-Glo ATP luminescence. For orientation: In ATP-based viability assays light output follows the ATP content of the culture.
Assay [3] can be described thus: growth inhibition of DIPG glioma cells, dose response, cell-based, JHH-DIPG-1, MIPE4.0, CellTiter-Glo, qHTS (AID 1347062; cut-off not given, nearly all actives have AC50 up to about 27 µM;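 for AC50: cells exposed to compound for two days before readout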). The following applies: JHH-DIPG-1 viability, CellTiter-Glo ATP luminescence.
Assay [4] is described as follows: growth inhibition of DIPG glioma cells, dose response, cell-based, SU-DIPG-IV, MIPE4.0, CellTiter-Glo, qHTS (AID 1347063; cut-off not given, nearly all actives have AC50 up to about 30 µM;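 note: compound exposure lasted 48 hours before the viability readout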). The following applies: SU-DIPG-IV viability, CellTiter-Glo ATP luminescence.
A short description of assay [5]: growth inhibition of DIPG glioma cells, dose response, cell-based, SU-DIPG-XIII, MIPE5.0, CellTiter-Glo, qHTS (AID 1347064; cut-off not given, nearly all actives have AC50 up to about 23 µM). Particulars: SU-DIPG-XIII viability, CellTiter-Glo ATP luminescence.
Assay [6] can be described thus: SU-DIPG-XXV glioma cell viability, MIPE5.0 library, qHTS (AID 1347068; cut-off not given, nearly all actives have IC50 up to about 30 µM;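 for IC50: cells exposed to compound for 48 hours before viability readout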).
Assay [7] can be described thus: modifiers of HSF1 nuclear foci, imaging, Selleck Cancer Library (AID 1347162; in the data active = plate-normalised HSF1 focus index below about 0.46). Particulars: human cells, at 10 µM; SSMD: measured here: HSF1 foci SSMD mean; cell count: measured here: cell number; plate-normalised HSF1 focus index: stronger effect = lower value.
Assay [8] is described as follows: viability loss in pontine glioma line – cell-based, SU-DIPG-XXV, MIPE5.0, CellTiter-Glo, qHTS, dose response (AID 1347065; cut-off not given, nearly all actives have AC50 up to about 26 µM;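 note: cells exposed to compound for 48 hours before ATP readout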). Particulars: CellTiter-Glo ATP luminescence.
Assay [9] is described as follows: SU-DIPG-VI glioma cell viability, MIPE4.0 library, CellTiter-Glo luminescence, qHTS (AID 1347066; cut-off not given, nearly all actives have AC50 up to about 30 µM;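 note: cells exposed to compound for 48 hours before readout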). Particulars: CellTiter-Glo ATP luminescence.
Assay [10] can be described thus: JHH-DIPG-1 glioma cell viability, MIPE5.0 library, CellTiter-Glo luminescence, qHTS (AID 1347067; cut-off not given, nearly all actives have AC50 up to about 26 µM;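 note: cells exposed to compound for 48 hours before readout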). The following applies: JHH-DIPG-1 glioma viability, CellTiter-Glo ATP luminescence.
Assay [11] is described as follows: sensitizers of A549 cells to miR-34 induction, primary screen, imaging, A549 dox-inducible miR-34, nuclei and caspase counts (AID 1347080;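 active = compounds whose cell count with miR-34 switched on is under 0.7 times the count with it off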). The following applies: A549 miR-34 inducible, Hoechst nuclei count, 48 h.
A short description of assay [12]: survival rescue of mitochondrial mutant cells in low glucose, primary screen, MELAS cybrids, Rieske KO mouse fibroblasts, CellTiter-Glo (AID 1508586;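 active = mean z-score across replicates of 1.96 or higher in either the MELAS or the Rieske mutant cell line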;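 note: z relative to plate mean and SD of compound and empty wells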).
Assay [13] is described as follows: ovarian cancer cell viability with rucaparib, profiling panel, oncology-focused library, rucaparib conditional (AID 1508598). The following applies: patient-derived ovarian cancer cells, CellTiter-Glo viability, 144 h, stronger effect = lower value.

As to `Cc1cc2c(cc1C1(c3ccc(C(=O)O)cn3)CC1)C(C)(C)CCC2(C)C`, the outcome in [1], in [2], in assay [3], in assay [4], in [5] and in assay [6] was inactive. Besides, in assay [7], the SSMD came out at 2.63. Besides, the cell count in assay [7] came out at 7020. Moreover, the plate-normalised HSF1 focus index in assay [7] was 1.16 (inactive).
For the molecule `COc1ccc(C2CC(c3ccccc3)=NN2c2ccc(S(N)(=O)=O)cc2)cc1` (stereo unspecified), the molecule was classed as inactive in assay [1], in assay [2], in assay [8], in assay [9] and in assay [10]. Also, the figures for the AC50 in assay [3] and in assay [4] were 4.69 µM (active) and 16.6 µM (active), respectively. In addition, in assay [7], the SSMD came to 2.07. In assay [7], this molecule had a cell count of 7280. For the same molecule, in [7], the plate-normalised HSF1 focus index is 1.13 (inactive).
Consider `CCC[C@@H](C=O)NC(=O)[C@H](CC(C)C)NC(=O)[C@H](CC(C)C)NC(=O)OCc1ccccc1`, for which the AC50 is 0.332 µM (active) in assay [1]; 0.935 µM (active) in assay [2]; 0.372 µM (active) in assay [3]; 0.148 µM (active) in assay [4]; 0.186 µM (active) in assay [8]; 0.526 µM (active) in assay [9]. Besides, the half-maximal activity concentration (AC50) in assay [10] is 0.525 µM (active). Besides, the IC50 in [6] is 0.59 µM (active).
Take `O=C1CCC[C@@H]2[C@H]3CCC[N+]4([O-])CCC[C@@H](CN12)[C@@H]34` (stereo partly specified): the call in assay [1], in [2], in assay [3], in assay [4], in assay [8] and in assay [9] was inactive. For the same molecule, the molecule was called inactive in assay [10] and in [6].
Turning to `C=C(c1ccc(C(=O)O)cc1)c1cc2c(cc1C)C(C)(C)CCC2(C)C`, the AC50 is 23.5 µM (active) in assay [1] and 0.118 µM (active) in assay [8]. Besides, the molecule was called inactive in [2], in assay [3], in assay [4], in assay [9] and in assay [6]. Also, the fold change was 0.951 (inactive) and 0.85 (inactive) in assay [11] (stronger effect = lower value, cell number ratio, induced over uninduced); 1.39 and 1.44 in assay [11] (measured here: relative caspase fold change +Dox/-Dox). For the same molecule, the cell count in [11] (measured here: total cells with miR-34 induction, stronger effect = lower value) is 6410 and 6330; in [11] (measured here: total cells without miR-34 induction) it was 6740 and 7440. Further, the z-score was 0.149 (inactive) and 0.79 (inactive) in assay [12] (MELAS cybrid survival, CellTiter-Glo 48 h, stronger effect = higher value); 0.712 and -0.251 in [12] (Rieske KO mouse fibroblast survival, CellTiter-Glo 72 h). Moreover, the viability in [13] (at 0.000305 µM, OCI-C5x cells, with rucaparib 10 µM, 100% = cells with rucaparib alone) is 115% (inactive); in assay [13] (at 0.000305 µM, OCI-C5x cells, without rucaparib), 109% (inactive); in assay [13] (at 0.000305 µM, OCI-P5x cells, with rucaparib 20 µM, 100% = cells with rucaparib alone), 90.9% (active); in [13] (at 0.000305 µM, OCI-P5x cells, without rucaparib), 106% (inactive); in assay [13] (at 0.00122 µM, OCI-C5x cells, with rucaparib 10 µM, 100% = cells with rucaparib alone) it was 116% (inactive); in assay [13] (at 0.00122 µM, OCI-C5x cells, without rucaparib), 109% (inactive). Further, the viability is 96% (active) in assay [13] (at 0.00122 µM, OCI-P5x cells, with rucaparib 20 µM, 100% = cells with rucaparib alone); 111% (inactive) in assay [13] (at 0.00122 µM, OCI-P5x cells, without rucaparib); 112% (inactive) in assay [13] (at 0.00488 µM, OCI-C5x cells, with rucaparib 10 µM, 100% = cells with rucaparib alone); 120% (inactive) in assay [13] (at 0.00488 µM, OCI-C5x cells, without rucaparib); 108% (inactive) in assay [13] (at 0.00488 µM, OCI-P5x cells, with rucaparib 20 µM, 100% = cells with rucaparib alone); 120% (inactive) in assay [13] (at 0.00488 µM, OCI-P5x cells, without rucaparib). Further, the viability was 108% (inactive) in assay [13] (at 0.0195 µM, OCI-C5x cells, with rucaparib 10 µM, 100% = cells with rucaparib alone); 119% (inactive) in assay [13] (at 0.0195 µM, OCI-C5x cells, without rucaparib); 113% (inactive) in assay [13] (at 0.0195 µM, OCI-P5x cells, with rucaparib 20 µM, 100% = cells with rucaparib alone); 124% (inactive) in [13] (at 0.0195 µM, OCI-P5x cells, without rucaparib); 106% (inactive) in assay [13] (at 0.0781 µM, OCI-C5x cells, with rucaparib 10 µM, 100% = cells with rucaparib alone); 106% (inactive) in assay [13] (at 0.0781 µM, OCI-C5x cells, without rucaparib). Further, the viability in assay [13] (at 0.0781 µM, OCI-P5x cells, with rucaparib 20 µM, 100% = cells with rucaparib alone) was 112% (inactive); in assay [13] (at 0.0781 µM, OCI-P5x cells, without rucaparib) it was 125% (inactive); in assay [13] (at 0.313 µM, OCI-C5x cells, with rucaparib 10 µM, 100% = cells with rucaparib alone), 103% (inactive); in [13] (at 0.313 µM, OCI-C5x cells, without rucaparib) it was 122% (inactive); in [13] (at 0.313 µM, OCI-P5x cells, with rucaparib 20 µM, 100% = cells with rucaparib alone), 115% (inactive); in assay [13] (at 0.313 µM, OCI-P5x cells, without rucaparib), 130% (inactive). In addition, the viability in assay [13] (at 1.25 µM, OCI-C5x cells, with rucaparib 10 µM, 100% = cells with rucaparib alone) was 98% (active); in assay [13] (at 1.25 µM, OCI-C5x cells, without rucaparib), 122% (inactive); in assay [13] (at 1.25 µM, OCI-P5x cells, with rucaparib 20 µM, 100% = cells with rucaparib alone) it was 117% (inactive); in assay [13] (at 1.25 µM, OCI-P5x cells, without rucaparib), 126% (inactive); in assay [13] (at 5 µM, OCI-C5x cells, with rucaparib 10 µM, 100% = cells with rucaparib alone), 101% (inactive); in assay [13] (at 5 µM, OCI-C5x cells, without rucaparib) it was 128% (inactive). Besides, the viability is 116% (inactive) in assay [13] (at 5 µM, OCI-P5x cells, with rucaparib 20 µM, 100% = cells with rucaparib alone) and 125% (inactive) in [13] (at 5 µM, OCI-P5x cells, without rucaparib).
Take `CC(=O)N[C@H]1[C@H](O[C@@H]2c3ccc(c(Cl)c3)Oc3cc4cc(c3O[C@@H]3O[C@H](CO)[C@@H](O)[C@H](O)[C@H]3NC(=O)CCCCCCCC(C)C)Oc3ccc(cc3Cl)C[C@H]3NC(=O)[C@H](N)c5ccc(O)c(c5)Oc5cc(O)cc(c5)[C@H](NC3=O)C(=O)N[C@H]4C(=O)N[C@H]3C(=O)N[C@@H]2C(=O)N[C@@H](C(=O)O)c2cc(O)cc(O[C@H]4O[C@H](CO)[C@@H](O)[C@H](O)[C@@H]4O)c2-c2cc3ccc2O)O[C@H](CO)[C@@H](O)[C@@H]1O`: the call in assay [1], in assay [2], in [3], in assay [4], in assay [8] and in assay [9] was inactive. Besides, the molecule was called inactive in assay [10] and in [6].
As to `OC[C@H]1OC(O)C[C@@H](O)[C@@H]1O` (stereo partly specified), the molecule was classed as inactive in assay [1], in assay [2], in assay [3], in assay [4], in [8] and in assay [9]. The molecule was called inactive in assay [10] and in assay [6].

(Values after PubChem BioAssay.)
